Screening results: PubChem BioAssay, SRMLSC
Abs 340nm – compound absorbs light at 340 nm; compound absorbance at 340 nm, fold over control; AID 708; 65,000 tested, under 10 active; fold change at 10 µM;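 active means at 10 µM dose, initial 340 nm absorbance at least 2 fold that of control wells; inactive means change under 2 fold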;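 further: initial absorbance extrapolated from kinetic A340 decline of NADH oxidation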
Fluor 339 460 – intrinsic fluorescence of library compounds, ex339/em460 – biochemical, MLSMR library, data from DPM-DC assay, artefact control, profiling panel | compound autofluorescence, ex339/em460 nm, NADH buffer; hits give high values; 1 = no-compound wells, NADH background | fluorescence fold increase at 10 µM | 65,000 tested, 5.5% active | AID 709;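 active means at 10 µM, mean starting fluorescence two-fold or more over control wells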;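 further: signal is the first read of a kinetic run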
MK inhibit – blocks S. pneumoniae mevalonate kinase. 65,000 tested, 0.48% active. purified MK, PK/LDH-coupled NADH absorbance 340 nm. inhibition, % at 10 µM;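 active means ranked among the strongest by inhibition in the single 10 µM screen, a fixed top-ranked set picked for dose follow-up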
Spn DPM-DC inh – S. pneumoniae DPM-DC inhibition; 65,000 tested, 0.49% active; purified DPM-DC, PK/LDH coupled NADH fluorescence; AID 556; calls only at 10 µM;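 active means the 320 compounds with the highest percent inhibition in the single-dose primary screen, excluding strongly autofluorescent ones, cut at about 32% in these data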;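 further: kinetic rate of NADH fluorescence loss reporting ADP formed by the decarboxylase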
Spn PMK inh – S. pneumoniae PMK inhibition. purified PMK, PK/LDH-coupled NADH absorbance 340 nm. inhibition, % at 10 µM. 65,000 tested, 0.49% active;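 active means top-ranked compounds by inhibition in the single 10 µM screen, taking a fixed number of the strongest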;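 further: 0% = full reaction with DMSO carrier and 100% = background rate without enzyme reaction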
NADH enzymes – inhibition of NAD/NADH coupling enzymes, library profiling; 65,000 tested, 0.02% active; AID 774; coupled PK/LDH NADH assays, four targets; IC50, µM (titrated, usually from 10 µM), without a hit: top-dose inhibition;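 active means single-dose screening hits from any of four coupled enzyme assays that gave an IC50 when retested across doses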;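 further: the DPM-DC format reads NADH fluorescence rather than 340 nm absorbance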
Active calls of the source: *; i = inactive; . = no result shown; + = active, no number. This is a sample that favours compounds with a hit; in the whole collection about 6.3% have one here.

SMILES	Abs 340nm	Fluor 339 460	MK inhibit	Spn DPM-DC inh	Spn PMK inh	NADH enzymes
CCOC(=O)C1=C(C)NC2=C(C(=O)CC(C)(C)C2)C1c1ccc(N(C)C)cc1 (stereo not drawn)	1	1.2	0	i	0	4%
CCc1ccc(NC(=O)CCNS(=O)(=O)c2cccc3nonc23)cc1	1	1.1	5	i	0	2%
COc1cc(OC)c(C2C3=C(CCCC3=O)Nc3nc4ccccc4n32)cc1OC (stereo not drawn)	1.1	1.1	8	i	12	7%
C=CCNC(=O)c1c(N)n(-c2cccc(S(N)(=O)=O)c2)c2nc3ccccc3nc12	1.1	2.1*	0	.	8	4%
Cc1cc2c(cc1C)NC(CC(=O)NCc1ccccc1)C(=O)N2 (stereo not drawn)	1.2	2.1*	0	.	0	0%
CSc1nc(C)cc(OCCNS(=O)(=O)c2cc(C)ccc2C)n1	1	1.1	1	i	0	0%
Cc1ccc2cccc(OCC(=O)NCc3ccco3)c2n1	0.99	1.1	0	i	9	3%
Cc1csc(C(C#N)C(=O)c2ccc(S(=O)(=O)N3CCCC3)cc2)n1 (stereo not drawn)	1.1	0.99	0	i	25*	8%
Cn1c(C(=O)N2CCc3ccccc3C2)cc2c(=O)n3ccccc3nc21	1.1	5*	0	.	13	7%
COc1cc(CNc2ccc3[nH]c(=O)[nH]c3c2)ccc1OCC(=O)NC(C)(C)C	0.99	4.9*	5	.	13	9%
O=C(Nc1nc2c(ccc3ccccc32)s1)c1ccco1	1.1	2.8*	0	i	3	3%
OC(CNCCc1ccccc1)c1ccccc1 (stereo not drawn)	0.99	1.1	0	i	11	1%
Cn1c(=O)c2c(nc(N3CCCCCC3)n2Cc2cccc3ccccc23)n(C)c1=O	1	1	13	i	0	4%
CCC(=O)N1CCN(c2nc(-c3ccccc3)c3c(c2C#N)CCCC3)CC1	1	2.1*	0	.	16	2%
COc1ccc2c(c1)C(=O)N(c1ccccc1OC)C(=O)C2(C)C	1	1.1	0	i	12	4%
COc1ccc(NC(C)=O)cc1NC(=O)CSc1nnc(-c2cccnc2)n1C	1	1.1	10	i	0	3%
CC(=O)Oc1ccc(NC(=O)CSc2ccccc2)cc1	1.1	1.1	5	i	5	3%
Cc1cccc2cc(CN(CCN3CCOCC3)C(=O)Nc3ccccc3F)c(=O)[nH]c12	1	1.3	0	i	0	0%
CC(C)c1nnc(NC(=O)Cn2nc(-c3ccc4c(c3)OCCO4)ccc2=O)s1	1	1.1	4	i	8	4%
O=C(Nc1c(C(=O)Nc2cccc(F)c2)oc2ccccc12)c1ccc2c(c1)OCO2	1.1	5*	0	.	6	3%
Cc1cccc(N2CCN(C(=O)C3CCCN(S(=O)(=O)c4cccc5cccnc45)C3)CC2)c1C (stereo not drawn)	1	1.1	10	i	20	11%
COc1ccc(-c2cc3nc4n(c(=O)c3s2)CCC4)cc1	1	3*	6	.	9	4%
Cc1ccc(S(=O)(=O)NCCCOC(=O)Nc2ccncc2)cc1	1.1	1.1	.	i	9	6%
COc1ccc(CCNC(=O)CC2Nc3cc(C)c(C)cc3NC2=O)cc1OC (stereo not drawn)	1.1	2.1*	2	i	14	6%
Cc1ccc(C2C3=C(CC(C)(C)CC3=O)N(CCN3CCOCC3)C3=C2C(=O)CC(C)(C)C3)cc1	0.99	3.8*	8	+	5	16%
SMILES	Abs 340nm	Fluor 339 460	MK inhibit	Spn DPM-DC inh	Spn PMK inh	NADH enzymes
C=CCn1c(NC(=O)c2ccco2)c(S(=O)(=O)c2ccccc2)c2nc3ccccc3nc21	1.1	3.8*	4	.	4	4%
Oc1ccccc1/C=N/c1c(-c2ccco2)nc2ccccn12	1.1	3.6*	0	.	11	6%
Cc1ccc(S(=O)(=O)C(C#N)c2nc3ccccc3nc2N2CCC(C)CC2)cc1 (stereo not drawn)	1	1.6	6	i	12	9%
CCOC(=O)c1[nH]c2cc3c(cc2c1NC(=O)CN1CCC2(CC1)OCCO2)OCO3	1.1	2.3*	2	.	0	1%
Cn1c(=N)c(S(=O)(=O)c2ccccc2)cc2c(=O)n3ccccc3nc21	1	2.8*	3	.	13	4%
C=C(C)COc1ccc2c3c(c(=O)oc2c1OCC(=C)C)CCC3	1.1	2.1*	3	i	0	1%
Cc1cc(NC(=O)c2sccc2C)n(-c2cccc(Cl)c2)n1	0.98	1.1	2	i	14	5%
CC1(CC(=O)O)C(=O)N=C2C=CC=CN21 (stereo not drawn)	1	2.1*	12	.	6	3%
CN1CC(=O)NC1=NC(=O)c1cc(F)c(F)cc1Cl	1	1.1	0	i	23	8%
CCn1cc(C(=O)O)c(=O)c2cnc(N3CCN(C(=O)Nc4cccc5ccccc45)CC3)nc21	1.1	1.4	7	i	9	6%
COC(=O)c1[nH]c2ccc(Cl)cc2c1NC(=O)CCN1CCOCC1	1	2.1*	11	+	13	19%
CCCCOc1ccccc1C(=O)NCC(=O)O	1	1.1	7	i	6	5%
COc1ccc(C(=O)N(CN2CCCC2=O)c2nccs2)cc1OC	1.3	1.3	1	i	4	2%
COc1cccc(CN2CCN(C(=O)c3cccc(F)c3)CC2)c1	1.1	1	51*	i	0	17%
Cc1ccc(CNC(=O)CCS(=O)(=O)c2cc(Br)cc3c2N(C(=O)C2CC2)CC3)o1	1	1.1	0	i	8	3%
Cc1nc2nc(-c3ccco3)nn2c(C)c1Cl	1.1	4*	13	.	12	13%
CCCS(=O)(=O)N1CCCC(C(=O)NCCCN(C)c2ccccc2)C1 (stereo not drawn)	0.98	1	6	i	11	6%
CCOc1cccc(C(=O)Nc2cccc(-c3nnc(-c4ccccc4)o3)c2)c1	1.1	1.1	10	i	8	6%
Cc1sc(CO)c(Sc2ccccc2)c1C(=O)O	0.97	1.1	6	i	10	5%
FC(F)(F)c1cccc(CN2CCCCCC2)c1	1.1	1.1	45*	i	5	17%
